An excerpt weighted towards active compounds, which were near 3.5% of everything screened.
rCAG RNA binder = molecules binding r(CAG) RNA repeats | r(CAG) RNA repeat, TO-PRO-1 dye displacement fluorescence | inhibition, % at 3 µM | actives 1.3% (n = 370,000) | AID 651821;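 active means inhibition above the plate cutoff, the mean of all test compounds on that plate plus 3 SD, cut at about 35% in these data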;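 further: 0% = DMSO alone and 100% = 100 µM mitoxantrone as full dye displacement; higher means more dye released from RNA so lower well fluorescence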
PG9 binder = small molecules binding HIV-1 gp120 antibody PG9. TR-FRET gp120-PG9 antibody binding. inhibition, % at 6.7 µM. actives 0.43% (n = 360,000). AID 624416; in the data active means inhibition above about 8.5%
DNMT1 block = DNMT1 (human) enzyme inhibition | actives 0.83% (n = 360,000) | DNMT1 molecular beacon, Hinp1I cleavage, fluorescence | P26358 | AID 588458 | inhibition (reported as % activation of signal), % at 10 µM; in the data active means inhibition above about 50%
LEDGF integ inh = blocks HIV-1 LEDGF/p75-dependent DNA integration; AID 743269; actives 0.64% (n = 370,000); inhibition, % at 3.7 µM; TR-FRET IN-LEDGF/p75 DNA integration, Eu/Cy5;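 active means inhibition above the screen-wide mean plus 3 SD, cut at about 13% in these data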;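 further: signal is the Cy5 over europium emission ratio at 671 and 618 nm; 0% = plate median of compound wells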
UHRF1 binding = UHRF1 methyl-DNA binding inhibition. inhibition, % at 4.4 µM. actives 0.75% (n = 370,000). Q96T88. UHRF1 binding to methylated oligo, TR-FRET. AID 687016; in the data active means inhibition above about 21%;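 further: UHRF1 SRA domain binding a hemimethylated CpG hairpin DNA probe; 0% = median of test compound wells and 100% = reference inhibitor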
MBD2 inh = inhibitors of human MBD2 binding to methylated oligonucleotide. Q9UBB5. TR-FRET. inhibition, % at 4.4 µM. actives 0.31% (n = 370,000). AID 686964; in the data active means inhibition above about 13%
rCAG bind conf = r(CAG) RNA repeat binding, confirmation; shares compounds with rCAG RNA binder; TO-PRO-1 dye displacement fluorescence; inhibition, % at 3 µM; actives 70% (n = 4,300); AID 652065;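 active means inhibition above a per-plate cutoff, the mean inhibition of sample wells plus 3 SD, cut at about 35% in these data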;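 further: loss of TO-PRO-1 fluorescence as compound displaces dye from 1x1 AA loop RNA; 0% = DMSO only wells and 100% = 100 µM mitoxantrone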
dCAG dye counter = counter-screen for rCAG RNA binders: DNA CAG dye complex inhibitors. shares compounds with rCAG RNA binder. d(CAG) DNA oligo TO-PRO-1 dye displacement, fluorescence. inhibition, % at 3 µM. actives 94% (n = 4,300). AID 652068;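 active means inhibition above its plate's cutoff, the mean test-well inhibition plus 3 SD, cut at about 4.8% in these data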;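 further: 0% = DNA dye mix with DMSO and 100% = 100 µM mitoxantrone; hits displace the dye from DNA and so lower well fluorescence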
* marks the source's active call; other numbers are inactive results; nt = no result given.

SMILES	rCAG RNA binder	PG9 binder	DNMT1 block	LEDGF integ inh	UHRF1 binding	MBD2 inh	rCAG bind conf	dCAG dye counter
CCOC(=O)C1=C(C)N=c2s/c(=C/c3ccc(OCC(=O)O)cc3)c(=O)n2C1c1ccc(F)cc1 (stereo unspecified)	69*	-1	1	7	-3	-2	77*	36*
COc1ccc(CNC(=O)CCc2ccc(S(=O)(=O)N3CCCCCC3)cc2)cc1OC	-6	-2	1	-4	0	5	nt	nt
CCCCNC(=O)NCCCN1CCN(c2ccc(F)cc2)CC1	2	nt	nt	1	0	-8	nt	nt
COc1ccc(NC(=O)CSc2nc(O)cc(=O)[nH]2)c(OC)c1	47*	0	-2	1	6	0	4	2
COc1ccc(CCC(=O)NCCS(=O)(=O)N2CCN(c3ccc(OC)cc3)CC2)cc1	-3	-2	1	0	-1	-1	nt	nt
O=C1CS/C(=C\[N+](=O)[O-])N1c1ccc(OC(F)(F)F)cc1	49*	-2	-1	2	-7	2	5	2
O=C(Cc1c(F)cccc1Cl)NNC(=O)c1ccc(Br)s1	1	0	2	2	-5	-6	nt	nt
CC1(C(=O)NS(=O)(=O)c2ccc3ccccc3c2)CCN1C(=O)Cc1ccc(Cl)cc1Cl (stereo unspecified)	52*	0	-1	1	3	0	54*	18*
O=C(c1ccccc1NS(=O)(=O)c1ccc(Cl)cc1)N1CCc2ccccc21	47*	-1	1	-3	0	5	61*	15*
CCCCCC[C@@H](CC)CN(C(=O)Oc1ccccc1)c1ccccc1	4	nt	nt	-4	0	4	nt	nt
Cc1cc(OC(C)C(=O)NC(Cc2c[nH]c3ccc(O)cc23)C(=O)O)c2c(C)c(C)c(=O)oc2c1 (stereo unspecified)	13	-4	2	1	0	0	nt	nt
CCCS(=O)(=O)NC(=O)C1(C)CCN(C(=O)C2(c3ccc(Cl)cc3)CCCC2)C1 (stereo unspecified)	18	1	1	2	-1	-3	nt	nt
COc1cc(/C=C2/C(=O)NN(c3ccc(C)c(Cl)c3)C2=O)cc([N+](=O)[O-])c1O	98*	-8	39	3	-2	-7	52*	16*
Cc1ccc(F)c(S(=O)(=O)NC(=O)C2(C)CCN2C(=O)C2(c3ccc(Cl)cc3)CC2)c1 (stereo unspecified)	36*	-2	0	0	2	-4	35*	7.6*
CC1=NN(c2ccc(C(=O)O)cc2)C(=O)/C1=C\c1ccc(OC(=O)c2cccs2)cc1	45*	-2	5	3	3	2	52*	18*
CCOC(=O)c1sc(N2C(=O)C(O)=C(C(=O)c3ccc(C)o3)C2c2cccc([N+](=O)[O-])c2)nc1C (stereo unspecified)	55*	0	3	5	-3	1	78*	42*
O=c1cc(-c2ccc3c(c2)OCCO3)oc2ccc(Cl)cc12	-2	2	4	0	4	-2	nt	nt
O=c1nc2s/c(=C\c3ccc(-c4ccccc4[N+](=O)[O-])o3)c(=O)n2nc1-c1ccccc1	46*	-1	37	1	-12	-2	51*	25*
CC1CCCCC1NC(=O)CSc1ncnc2sccc12 (stereo unspecified)	2	-1	1	2	0	0	nt	nt
Oc1ccc2ccccc2c1/C=C/c1ccc2c(Br)cc(Br)c(O)c2n1	48*	-2	-42	1	-4	-2	50*	32*
COC(=O)c1ccc2nc(-c3ccccc3)c(Cc3ccccc3)n2c1	5	-1	nt	-3	11	1	nt	nt
C[C@H](CO)N1C[C@H](C)[C@H](CN(C)Cc2ccncc2)Oc2ncc(C#CC3CC3)cc2C1=O	1	1	2	-2	7	3	nt	nt
Cc1cc(N2CCN(S(=O)(=O)c3ccccc3)CC2)nc2c(C)cccc12	4	-1	2	-3	3	2	nt	nt
Cc1cc2nc(-c3ccco3)c(Cc3ccccc3C(F)(F)F)n2c(C)c1Br	47*	-5	nt	0	-2	1	37*	14*
Cc1ccc(S(=O)(=O)N2[C@@H](c3ccc(Br)cc3)C(C(=O)O)=CC[C@H]2c2cccc(C)c2)cc1	5	0	10	0	0	-2	nt	nt
SMILES	rCAG RNA binder	PG9 binder	DNMT1 block	LEDGF integ inh	UHRF1 binding	MBD2 inh	rCAG bind conf	dCAG dye counter
CCc1nc2ccc(C(=O)N3CCN(C(=O)c4ccco4)CC3)cn2c1N(C)Cc1cccs1	0	0	-3	0	1	0	nt	nt
Cc1ccnc(NS(=O)(=O)c2ccc(NC(=O)c3cc(-c4ccccc4)nc4ccccc34)cc2)n1	45*	-1	-9	3	2	5	56*	16*
O=C(NC1CC1)c1sc2ccccc2c1Cl	0	2	-2	-3	3	3	nt	nt
CCOc1ccc(CCNC(=O)C2CC(=O)N(CCc3ccccc3)C2)cc1OCC (stereo unspecified)	-6	-1	1	3	0	-2	nt	nt
O=C1c2ccccc2C(=O)c2c(O)c(O)cc(O)c21	42*	-10	79*	1	5	0	60*	32*
CC(=O)c1ccc(OCc2c(-c3ccccc3)nnn2CC(=O)NS(=O)(=O)c2ccccc2C)cc1	52*	0	-9	2	-3	-5	49*	14*
COc1ccc(NC(=O)Nc2nc(C(N)C3CCCCC3)cs2)cc1 (stereo unspecified)	40*	0	-9	10	5	1	25	4.6*
O=C(Nc1ccc2c(c1)OCCO2)C(c1ccncc1)n1c(=O)c(-c2cc3ccccc3[nH]2)nc2ccccc21 (stereo unspecified)	24	1	nt	0	-6	1	nt	nt
CC1(C(=O)NS(=O)(=O)c2ccccc2)CCN1C(=O)CCc1ccc(Cl)cc1Cl (stereo unspecified)	27	2	0	2	3	-4	nt	nt
O=C(NC(=S)Nc1ccc(Cl)c(C(=O)O)c1)c1cccc(COc2ccccc2)c1	71*	-1	7	2	-4	2	67*	30*
Cc1cc(N2CCNC[C@@H]2C)ccc1N1CCS(=O)(=O)CC1	2	-3	nt	0	0	0	nt	nt
COC(=O)[C@]12C[C@H](CC(=O)NCCc3ccccc3OC)C(=O)N(CCC3=CCCCC3)C1=C[C@H](C(C)C)O[C@@H]2C1CC1	2	nt	nt	0	0	2	nt	nt
Cc1ccc(-c2cc(C(=O)Nc3ccc(S(=O)(=O)Nc4nc(C)cc(C)n4)cc3)c3ccccc3n2)cc1	8	2	7	3	2	0	nt	nt
